# Measured values taken from the supplement of paper PMC6555819.
# System: FXR:RXRa (NR concentration 270 nM, RXRa partner concentration 90 nM)
# Assay: PBM binding z-score (relative to random genomic background probes); higher = stronger binding; sequences stand for … in GC…GCGATTGACAGCGTAGAATGAAGG
# Summary of the method: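 Ligand-free nuclear receptor dimers were bound for 1 h to custom Agilent 4×180K protein-binding microarrays. Detection used antibodies against each partner (one per run). Binding z-scores rest on regression-normalized fluorescence, with random background probes as the reference.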
row,Sequence,PBM binding z-score
1,ATCTCTAGGTAAATGTTCAGTGAATCCCGAGGAT,0.0255
2,AGTCAAAGTTCAGGACGAGGTAAAGTAAAGCACG,4.27
3,CCTACTGGGCCAAAGGTCATAGATTCCAATGCTC,4.64
4,AGTAAAAGTTCACTAGGTAACGTAAGATTCAGCT,4.14
5,GCTTCCGGGTCAAAGGTTATAGCATGAATAGAAT,7.32
6,CAAACTAGGTCACGAAAGGTCAAAATCGAATGAC,7.3
7,CGAACTAGGTCAAAGGACACTGAAAGGCGACGTA,4.53
8,GGAACGGGGGCATTCGAGTTGATAGCATGGCGAT,3.01
9,ACTAGGAGGACAAAGGTCAGAGCTACGCCAGTGA,4.32
10,TATACTGGGTCAAAGGCCAGAGTACGAATGTCGA,4.05
11,CAAACTAGGTCAAGGTCAAATTCGGTTTGTGCCA,6.94
12,AGTCAAAGTTCACTAGGCAACGTAAGATTCAGCT,5.28
13,CGTCCAAGGTCAATGTTAGGTCAGTGAAAGCATT,6.44
14,CGTCCAAGGTCAGAGAGGTCAGTGTATGCCGAGT,6.02
15,ACTAGCAGGCCAAAGGTCACTCAAGATTAGTCCG,4.72
16,GATACAGGGTGAGCTAGAGGCCAGAGTATGGAAA,-0.454
17,CAAACTAGGTCAAAGGTCAACGTCGAGCCAACCA,8.3
18,CGGACTGGGGCAAAGGTTACCATACTCAGTACGA,1.68
19,GCATACGGGTCAAAGGTTATAGCATGAATAGAAT,7.92
20,ACTAGCAGGTCAAGGGTCACTCAAGATTAGTCCG,6.89
21,CAAACTAGGTCACGAGGTCAAAGTCCGCTTCCCG,7.24
22,TCATATAGGTTAAGGTGAAAGTCGAACGATATGA,2.27
